The record followed here is PubChem BioAssay (Tox21).

Results filed as inconclusive are left out. A call without a number means that no potency is given here. Calls of active or inactive are those of the source. Calls follow the shape of the dose curve; as a rule, active = well fitted activation curve with a large enough effect in the repeat runs; inconclusive = weak or mixed curves; inactive = flat fitted curve, though single readings scatter.

The test in a line: A CellTox Green Cytotoxicity Assay to monitor cytotoxicity in HEK293 cells - 40 hour (AID 1224871). Also: nearly all actives have a fitted effect of over 45% in size. Particulars: CellTox Green fluorescence; series mostly up to 76.8 µM. The text has this:
National Center for Advancing Translational Sciences [NCATS]
NIH Chemical Genomics Center [NCGC]
U.S. Environmental Protection Agency [EPA]
National Institutes of Environmental Health Sciences [NIEHS]
National Toxicology Program [NTP]
Cell-based models are critical for drug discovery. Determining the natural cytotoxic effects resulting from test compounds is an essential research activity. A CellTox Green Cytotoxicity Assay to monitor cytotoxicity in real time of continues cell culture during 40 hours of the compound treatment was used to screen Tox21 10K library compounds in Hek293 cells. CellTox Green Cytotoxicity Assay is a nonlytic, homogeneous, biofluorescent method to measure cytotoxicity in cell culture after experimental manipulation. The assay system uses a proprietary asymmetric cyanine dye that is excluded from viable cells but preferentially stains the dead cell's DNA. […] Viable cells produce no appreciable increases in fluorescence. Therefore, the fluorescence signal produced by the binding interaction with dead cell DNA is proportional to cytotoxicity.
The mixture of Hek293 cell suspension and reagents were dispensed at 600cells/6 ul/well in 1536-well tissue culture treated black solid bottom plates using a Multidrop dispenser. After the assay plates were incubated at a 37 C/5% CO2 incubator for 5 hours, 23 nL of compounds dissolved in DMSO, positive and negative controls was transferred to the assay plate by a pintool work station. The plates were incubated at 37 C for 40 hours. The fluorescence intensity were measured at 0h, 8h, 16h, 24h, 32h and 40h time points using ViewLux plate reader during compound treatment.
In the case of `CC[C@H](C)C(=O)O[C@H]1C[C@@H](C)C=C2C=C[C@H](C)[C@H](CC[C@@H]3C[C@@H](O)CC(=O)O3)[C@H]21`, the Potency entry is “inactive”.

Take `O=C=NCCCCCCN=C=O`: the Potency entry was “inactive”.

Take `CCCCN(CCCC)CCCC`: the Potency result was “inactive”.

Regarding `CC(O)COCC(C)O` (stereo not given), the Potency entry is “inactive”.

For the compound `O=C(O)c1cc(C(=O)O)cc(S(=O)(=O)O)c1`, the Potency result is “inactive”.

In the case of `CC1CCC2CC1C2(C)C` (stereo not given), the Potency entry is “inactive”.

Regarding `CN(C)CCC(c1ccccc1)c1ccccn1` (stereo not given), the Potency entry is “inactive”.

`CN(C)CCCN`: the Potency result was “inactive”.

As to `CC(C)c1ccc(S(=O)(=O)O)cc1`, the Potency result was “inactive”.

`CN(C)CCC(c1ccc(Cl)cc1)c1ccccn1` (stereo not given): the Potency result is “inactive”.

Take `C[C@H]1C[C@@H]2[C@H]([C@@H](O)C[C@@]3(C)[C@H]2CC[C@]3(O)C(=O)CO)[C@@]2(C)C=CC(=O)C=C12`: the Potency result was “inactive”.

Regarding `CC(=O)Nc1ccccc1`, the Potency result was “inactive”.

With `CCCCCC(N)=O`, the Potency result was “inactive”.

In the case of `CCCCCCCCCCCCc1ccccc1`, the Potency entry is “inactive”.

For `O=C(O)CC(C(=O)O)C(CC(=O)O)C(=O)O` (stereo not given), the Potency result was “inactive”.

As to `O=C(O)c1ccc2c(c1)C(=O)OC2=O`, the Potency entry was “inactive”.

Regarding `CCCC(C)=O`, the Potency result was “inactive”.

For `Oc1cccc2ccccc12`, the Potency result is “inactive”.

As to `CCN(CC)c1ccc(C(=O)c2ccccc2C(=O)O)c(O)c1`, the Potency result is “inactive”.

As for `CC(=O)CC(=O)Nc1ccccc1`, the Potency entry was “inactive”.

With `C=CCOC(=O)c1ccccc1C(=O)OCC=C`, the Potency result is “inactive”.

In the case of `Nc1ccccc1[N+](=O)[O-]`, the Potency result is “inactive”.

With `CCCCC(CC)COC(=O)CCCCC(=O)OCC(CC)CCCC` (stereo not given), the Potency result was “inactive”.

Take `N[C@@H](Cc1cc(I)c(Oc2cc(I)c(O)c(I)c2)c(I)c1)C(=O)O`: the Potency entry was “inactive”.

For the compound `Cc1cccnc1`, the Potency entry is “inactive”.

As to `O=C(O)c1ccccc1C(c1ccc(O)cc1)c1ccc(O)cc1`, the Potency result is “inactive”.

For `c1ccc(OCCOc2ccccc2)cc1`, the Potency entry was “inactive”.

On to `ON=C1CCCCC1`, for which the Potency result was “inactive”.

For `CC1=CC(=O)NS(=O)(=O)O1`, the Potency result is “inactive”.

With `CC(=O)CC(=O)Nc1ccccc1C`, the Potency result is “inactive”.

In the case of `OCc1cccnc1`, the Potency result is “inactive”.

Turning to `CC(=O)OCC(=O)[C@@]12N=C(C)O[C@@H]1C[C@H]1[C@@H]3CCC4=CC(=O)C=C[C@]4(C)[C@H]3[C@@H](O)C[C@@]12C`, the Potency result was “inactive”.

Turning to `CCc1cccc(C)c1N`, the Potency entry is “inactive”.

For the compound `CC1=C(C)S(=O)(=O)CCS1(=O)=O`, the Potency result was “inactive”.

Turning to `c1c[nH]cn1`, the Potency result is “inactive”.

For `CCCCCCCCCCCCCCCO`, the Potency entry was “inactive”.

In the case of `CC(C)(C)[C@@H](O)[C@@H](Cc1ccc(Cl)cc1)n1cncn1`, the Potency result was “inactive”.

Take `CCCCC(CC)CO` (stereo not given): the Potency entry is “inactive”.

Turning to `OCC(CO)(CBr)CBr`, the Potency result is “inactive”.

For the compound `C#CCN(C)Cc1ccccc1`, the Potency result was “inactive”.
